The values below come from PubChem BioAssay.

Structures are written as SMILES. Records with an inconclusive call do not appear. Activity calls are given as the source filed them.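 The calls were made as follows, unless noted: active = inhibition above 50%, about 3 SD of the validation set; inactive = the rest.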

Assay [1] is described as follows: yeast TOR pathway RPL19A-GFP modulators, primary screen, cell-based, S. cerevisiae, multiplex flow cytometry (AID 1862; in the data active = percent of DMSO control GFP below about 86%;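 also: lower values mimic rapamycin by blocking the RPL19A rise seen in DMSO cells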). To be noted: S. cerevisiae RPL19A-GFP strain, flow cytometry fluorescence, 3 h; at 10 µM; stronger effect = lower value. (Flow cytometry measures light scatter and fluorescence of single cells or particles in a stream.)
A short description of assay [2]: modulators of MEP2-GFP levels in yeast, primary screen, S. cerevisiae, multiplex flow cytometry (AID 1867;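 active = GFP response, as percent of the DMSO control, above the screen-wide mean plus 3 SD, about 139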;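 also: median GFP channel fluorescence of barcode-gated MEP2-GFP cells measured by flow cytometry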). To be noted: S. cerevisiae MEP2-GFP strain, 3 h, at 10 µM, stronger effect = higher value, 100% means same as DMSO wells.
Assay [3] in a line: modulators of CIT2-GFP expression in yeast, primary screen, S. cerevisiae, GFP fusion, multiplex flow cytometry (AID 1870;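 active = percent response above a set limit, the screen-wide mean plus 3 SD, cut at about 130% in these data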;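 also: barcoded CIT2-GFP strain pooled with four other GFP strains with rapamycin as positive control; median GFP fluorescence per well over plate mean of DMSO wells so 100% = DMSO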). To be noted: 3 h, at 10 µM, stronger effect = higher value.
A short description of assay [4]: modulators of LAP4-GFP expression in yeast, primary screen, S. cerevisiae, multiplex flow cytometry (AID 1873;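 active = GFP signal, as percent of the solvent control, above the screen mean plus 3 SD, about 149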). To be noted: 3 h, at 10 µM, stronger effect = higher value.
Assay [5] can be described thus: modulators of AGP1-GFP expression in yeast TOR pathway, primary screen, cell-based, multiplex flow cytometry, S. cerevisiae (AID 1887;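 active = GFP signal above the screen-wide mean plus 3 SD, that is over about 124.5% of the solvent control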;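 also: AGP1-GFP fusion strain of S. cerevisiae within a five-strain barcoded multiplex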). The settings on record: 3 h, at 10 µM, stronger effect = higher value.
A short description of assay [6]: inhibitors of CD8+ T cell-vesicle binding, pilot screen, LFA-1/ICAM-1 modulator project, MLPCN validation set, flow cytometry (AID 2523;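 active = response below a set limit, under 55% cells CD8-positive and vesicle-bound, and CD8 cells' 90th-percentile brightness under 279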;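 as to vesicle binding response: mean PE anti-B7-1 fluorescence of CD8+ cells relative to row control; 100% = QL9-loaded vesicles with DMSO vehicle in the same plate row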). To be noted: 2C mouse CD8+ T cells, at 7 µM, stronger effect = lower value; double positive events: measured here: CD8+/vesicle+ event percentage.
Assay [7] has as its target Integrin beta-1 (Homo sapiens) + Integrin alpha-4 (Homo sapiens) (UniProt P13612+P05556). The assay is described as follows: inhibition of HUTS-21 binding to VLA-4, pilot screen, VLA-4 allosteric modulator project, U937 cells, HUTS-21 mAb, flow cytometry, validation set (AID 2674).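 Also: antibody binding induced by the VLA-4 ligand LDV present at three times its Kd; 0% = LDV ligand with antibody and no compound and 100% = antibody without LDV.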 To be noted: HUTS-21 LIBS mAb binding, at 6.7 µM, stronger effect = higher value, binding induced by LDV ligand.

A short description of assay [8]: superoxide lowering in aged yeast cells, pilot screen, validation compound set (AID 2706;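 active = superoxide response below 65% of plate, a cut near 3 SD across the whole screen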;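 also: yeast exposed to compound for one week at 30 degrees C before staining; 100% = mean of all compound wells on the same plate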). The settings on record: S. cerevisiae aging, superoxide DHE fluorescence; at 10 µM; stronger effect = lower value.
In assay [9] the target is Beta-adrenergic receptor kinase 1 (Homo sapiens) (UniProt P25098). Kind of assay: GRK2 binders displacing RNA aptamer, biochemical, validation, human GRK2, bead flow cytometry (AID 488806;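 active = aptamer binding inhibition above 30%, about 3 SD of noise from non-fluorescent compounds; inactive = inhibition at or below 30%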). To be noted: bead-bound GRK2, FAM-aptamer displacement, at 10 µM, stronger effect = higher value.
Beta-adrenergic receptor kinase 1 (Homo sapiens), sequence (P25098 whole entry, looked up): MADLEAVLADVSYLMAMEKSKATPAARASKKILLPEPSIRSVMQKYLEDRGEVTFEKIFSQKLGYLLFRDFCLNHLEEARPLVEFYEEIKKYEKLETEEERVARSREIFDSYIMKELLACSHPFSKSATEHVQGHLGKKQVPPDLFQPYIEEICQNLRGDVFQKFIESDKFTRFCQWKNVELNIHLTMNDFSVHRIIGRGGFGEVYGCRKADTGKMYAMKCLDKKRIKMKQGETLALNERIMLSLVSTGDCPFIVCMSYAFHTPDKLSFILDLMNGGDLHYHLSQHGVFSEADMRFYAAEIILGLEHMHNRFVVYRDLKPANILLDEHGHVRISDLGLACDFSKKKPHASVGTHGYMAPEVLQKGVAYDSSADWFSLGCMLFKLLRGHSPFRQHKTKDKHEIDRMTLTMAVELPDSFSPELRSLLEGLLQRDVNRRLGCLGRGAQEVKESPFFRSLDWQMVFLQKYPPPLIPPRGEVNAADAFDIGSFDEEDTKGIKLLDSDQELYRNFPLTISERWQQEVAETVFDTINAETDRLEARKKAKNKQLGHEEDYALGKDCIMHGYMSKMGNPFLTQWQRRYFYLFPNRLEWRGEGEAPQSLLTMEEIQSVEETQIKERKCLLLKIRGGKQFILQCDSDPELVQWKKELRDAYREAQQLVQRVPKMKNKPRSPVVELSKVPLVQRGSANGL
For assay [10], the target named is Beta-2 adrenergic receptor (Homo sapiens) (UniProt P07550). The assay is described as follows: beta2AR agonists driving receptor internalization, pilot screen, cell-based, FAP fluorogen, flow cytometry, validation set (AID 504459;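 active = percent response above 42, roughly 3 SD of non-fluorescent test compounds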;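 also: agonist-driven loss of surface beta2AR via internalization measured by FAP dye flow cytometry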). To be noted: Am2.2-beta2AR cells, FAP surface receptor flow cytometry; at 10 µM; stronger effect = higher value.
Beta-2 adrenergic receptor (Homo sapiens), sequence (P07550 whole entry, looked up): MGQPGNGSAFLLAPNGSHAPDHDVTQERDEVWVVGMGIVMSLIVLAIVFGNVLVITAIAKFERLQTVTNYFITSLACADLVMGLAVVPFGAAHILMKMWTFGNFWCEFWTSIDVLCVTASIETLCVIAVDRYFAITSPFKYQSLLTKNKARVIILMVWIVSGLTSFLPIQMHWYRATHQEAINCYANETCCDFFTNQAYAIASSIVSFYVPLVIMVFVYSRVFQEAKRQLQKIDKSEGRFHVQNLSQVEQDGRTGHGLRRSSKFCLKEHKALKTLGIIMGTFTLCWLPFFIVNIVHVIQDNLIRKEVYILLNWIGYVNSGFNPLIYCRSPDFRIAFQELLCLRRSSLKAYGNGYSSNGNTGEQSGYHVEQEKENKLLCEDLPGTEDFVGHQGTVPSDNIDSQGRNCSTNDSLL
The target of assay [11] is AP-2 complex subunit beta (Homo sapiens) (UniProt P63010). Kind of assay: inhibitors of arrestin peptide binding to AP2, pilot screen, biochemical, validation set, GST-AP2 beads, flow cytometry (AID 504541;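 active = inhibition above 54%, about 3 SD of non-fluorescent compounds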;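 also: AP2 carries R879A mutation and is captured from E. coli lysate; bead-bound FITC arrestin peptide fluorescence measuring arrestin peptide binding to AP2; 0% = DMSO wells and 100% = excess unlabeled arrestin peptide control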). The settings on record: FITC arrestin peptide, at 10 µM, stronger effect = higher value, AP2 beta2 appendage fragment, R879A mutant.
AP-2 complex subunit beta (Homo sapiens), sequence (P63010 whole entry, looked up, the tested form may be a part, one chain of several): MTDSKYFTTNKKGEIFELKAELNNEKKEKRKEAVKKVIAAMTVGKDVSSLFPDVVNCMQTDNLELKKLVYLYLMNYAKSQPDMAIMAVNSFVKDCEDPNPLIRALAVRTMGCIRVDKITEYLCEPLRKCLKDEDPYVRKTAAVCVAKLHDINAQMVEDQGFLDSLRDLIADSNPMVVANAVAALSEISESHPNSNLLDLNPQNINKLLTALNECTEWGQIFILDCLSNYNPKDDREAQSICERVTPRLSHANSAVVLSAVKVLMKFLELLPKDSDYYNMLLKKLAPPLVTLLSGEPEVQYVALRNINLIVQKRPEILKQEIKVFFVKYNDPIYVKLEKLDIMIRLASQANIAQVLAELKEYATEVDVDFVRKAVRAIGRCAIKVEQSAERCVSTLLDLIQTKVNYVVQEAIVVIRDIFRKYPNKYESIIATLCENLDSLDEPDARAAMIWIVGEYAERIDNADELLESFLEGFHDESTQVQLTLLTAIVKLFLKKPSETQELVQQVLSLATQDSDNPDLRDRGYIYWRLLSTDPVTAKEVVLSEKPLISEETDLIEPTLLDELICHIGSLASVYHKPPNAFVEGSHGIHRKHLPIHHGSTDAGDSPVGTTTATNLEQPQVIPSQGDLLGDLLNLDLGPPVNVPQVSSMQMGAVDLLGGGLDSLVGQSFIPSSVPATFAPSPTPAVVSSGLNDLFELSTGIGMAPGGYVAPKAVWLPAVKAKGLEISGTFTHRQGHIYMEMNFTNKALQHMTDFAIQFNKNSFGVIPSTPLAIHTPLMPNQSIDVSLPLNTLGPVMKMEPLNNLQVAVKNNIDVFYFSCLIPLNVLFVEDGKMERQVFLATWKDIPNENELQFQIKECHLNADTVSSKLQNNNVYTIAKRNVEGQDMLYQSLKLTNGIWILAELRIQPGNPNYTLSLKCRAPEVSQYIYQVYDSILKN
Assay [12] in a line: yeast V-ATPase proton transport modulators, S. cerevisiae, pHLuorin, HTS validation (AID 504600; in the data active = response above about 15%;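 also: plate controls were DMSO for no effect and reference compound for full effect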). To be noted: S. cerevisiae pHLuorin cytosolic pH, at 10 µM, stronger effect = higher value.
For assay [13], the system named is anti-desmoglein-3 scFv antibody binding to human DSG3. Kind of assay: inhibitors of anti-DSG3 scFv binding to DSG3, pilot screen, biochemical, validation compound set, bead-based, flow cytometry (AID 588368;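 active = binding below the plate cutoff, the plate median minus 3 SD, with a reading above zero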;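 also: signal is the median channel fluorescence of bead-bound GFP antibody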). To be noted: Protein G beads, DSG3-Fc, scFv-GFP binding, at 10 µM, stronger effect = lower value.
Assay [14] can be described thus: inhibitors of fungal efflux pumps CDR1, CDR2, MDR1, pilot screen, validation compound set, multiplex, phenotypic (AID 588506;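 active = efflux inhibition above 0.42, the validation set average plus 4 SD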;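 also: Nile Red retained in cells so higher fluorescence means more efflux inhibition; 0 = negative control wells and 1 = enniatin B 25 µM full block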). To be noted: S. cerevisiae pump-expressing triplex, Nile Red efflux flow cytometry; at 10 µM; stronger effect = higher value; the pumps come from Candida albicans.
The target of assay [15] is ATP-binding cassette sub-family B member 6 (Homo sapiens) (UniProt Q9NP58). Kind of assay: ABCB6 transporter inhibitors, pilot screen, K562-ABCB6 cells, flow cytometry, validation set (AID 588550;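 active = inhibition above the screen-wide mean plus 3 SD, about 51%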;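 also: 0% = DMSO wells and 100% = benzethonium chloride 70 µM positive control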). The settings on record: K562-ABCB6 porphyrin accumulation, 1 h, at 10 µM, stronger effect = higher value.
ATP-binding cassette sub-family B member 6 (Homo sapiens), sequence (Q9NP58 whole entry, looked up): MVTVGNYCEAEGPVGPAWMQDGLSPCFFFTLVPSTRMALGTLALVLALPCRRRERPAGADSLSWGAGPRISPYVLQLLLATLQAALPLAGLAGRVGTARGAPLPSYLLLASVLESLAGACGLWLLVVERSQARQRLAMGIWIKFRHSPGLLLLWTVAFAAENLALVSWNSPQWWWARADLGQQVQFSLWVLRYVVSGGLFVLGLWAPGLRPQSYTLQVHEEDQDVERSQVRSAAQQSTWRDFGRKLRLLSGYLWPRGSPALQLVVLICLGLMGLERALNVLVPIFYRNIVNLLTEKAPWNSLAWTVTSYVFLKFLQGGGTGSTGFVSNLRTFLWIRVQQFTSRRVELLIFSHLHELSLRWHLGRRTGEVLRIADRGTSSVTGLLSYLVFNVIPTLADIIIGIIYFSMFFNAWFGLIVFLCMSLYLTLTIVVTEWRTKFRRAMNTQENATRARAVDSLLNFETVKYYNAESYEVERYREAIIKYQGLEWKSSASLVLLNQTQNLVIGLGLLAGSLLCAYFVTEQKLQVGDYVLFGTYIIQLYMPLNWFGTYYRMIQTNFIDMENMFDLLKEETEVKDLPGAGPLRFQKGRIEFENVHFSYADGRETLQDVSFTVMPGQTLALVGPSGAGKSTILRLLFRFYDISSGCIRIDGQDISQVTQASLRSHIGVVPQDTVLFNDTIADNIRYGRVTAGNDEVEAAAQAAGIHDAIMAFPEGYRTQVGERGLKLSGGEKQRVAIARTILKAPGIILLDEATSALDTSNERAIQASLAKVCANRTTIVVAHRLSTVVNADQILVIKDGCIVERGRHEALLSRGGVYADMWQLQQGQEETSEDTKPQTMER
Assay [16] is described as follows: promoters of myeloid differentiation in arrested cells, primary screen, cell-based, GFP/MAC1 double positive, flow cytometry, validation set (AID 588685;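 active = differentiation response of at least 50%, scaled between solvent and reference control, from cells with both markers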;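 also: compound exposure lasts four days before antibody staining and flow analysis; 0% = DMSO wells and 100% = 5 µM fulvestrant positive control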). To be noted: ER-HoxA9 marrow cells, stronger effect = higher value, normalized: vehicle 0, fulvestrant 100.

Integrin beta-1 (Homo sapiens) + Integrin alpha-4 (Homo sapiens), sequence (P05556 whole entry, looked up): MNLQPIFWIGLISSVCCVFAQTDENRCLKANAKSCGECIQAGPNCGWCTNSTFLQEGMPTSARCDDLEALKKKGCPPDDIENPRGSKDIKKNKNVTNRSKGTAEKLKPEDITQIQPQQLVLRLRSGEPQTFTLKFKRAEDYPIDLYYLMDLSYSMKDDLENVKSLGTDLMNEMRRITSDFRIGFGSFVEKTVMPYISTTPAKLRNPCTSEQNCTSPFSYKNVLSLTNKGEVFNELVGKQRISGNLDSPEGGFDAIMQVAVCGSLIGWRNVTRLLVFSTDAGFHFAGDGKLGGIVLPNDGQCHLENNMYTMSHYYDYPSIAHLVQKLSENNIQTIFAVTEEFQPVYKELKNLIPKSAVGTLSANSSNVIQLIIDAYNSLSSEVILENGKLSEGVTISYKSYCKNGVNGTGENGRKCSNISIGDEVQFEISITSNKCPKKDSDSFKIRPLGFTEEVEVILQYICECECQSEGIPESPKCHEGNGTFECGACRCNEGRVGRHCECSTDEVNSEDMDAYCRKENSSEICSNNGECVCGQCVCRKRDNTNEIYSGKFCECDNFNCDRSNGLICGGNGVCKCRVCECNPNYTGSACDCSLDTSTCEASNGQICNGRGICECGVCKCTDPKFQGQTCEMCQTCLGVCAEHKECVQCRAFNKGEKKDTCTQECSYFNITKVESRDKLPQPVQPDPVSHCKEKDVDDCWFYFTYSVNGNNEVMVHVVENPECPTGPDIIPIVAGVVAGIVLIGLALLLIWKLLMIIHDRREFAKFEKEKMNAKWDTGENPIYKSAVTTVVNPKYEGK
Integrin beta-1 (Homo sapiens) + Integrin alpha-4 (Homo sapiens), sequence (P13612 whole entry, looked up): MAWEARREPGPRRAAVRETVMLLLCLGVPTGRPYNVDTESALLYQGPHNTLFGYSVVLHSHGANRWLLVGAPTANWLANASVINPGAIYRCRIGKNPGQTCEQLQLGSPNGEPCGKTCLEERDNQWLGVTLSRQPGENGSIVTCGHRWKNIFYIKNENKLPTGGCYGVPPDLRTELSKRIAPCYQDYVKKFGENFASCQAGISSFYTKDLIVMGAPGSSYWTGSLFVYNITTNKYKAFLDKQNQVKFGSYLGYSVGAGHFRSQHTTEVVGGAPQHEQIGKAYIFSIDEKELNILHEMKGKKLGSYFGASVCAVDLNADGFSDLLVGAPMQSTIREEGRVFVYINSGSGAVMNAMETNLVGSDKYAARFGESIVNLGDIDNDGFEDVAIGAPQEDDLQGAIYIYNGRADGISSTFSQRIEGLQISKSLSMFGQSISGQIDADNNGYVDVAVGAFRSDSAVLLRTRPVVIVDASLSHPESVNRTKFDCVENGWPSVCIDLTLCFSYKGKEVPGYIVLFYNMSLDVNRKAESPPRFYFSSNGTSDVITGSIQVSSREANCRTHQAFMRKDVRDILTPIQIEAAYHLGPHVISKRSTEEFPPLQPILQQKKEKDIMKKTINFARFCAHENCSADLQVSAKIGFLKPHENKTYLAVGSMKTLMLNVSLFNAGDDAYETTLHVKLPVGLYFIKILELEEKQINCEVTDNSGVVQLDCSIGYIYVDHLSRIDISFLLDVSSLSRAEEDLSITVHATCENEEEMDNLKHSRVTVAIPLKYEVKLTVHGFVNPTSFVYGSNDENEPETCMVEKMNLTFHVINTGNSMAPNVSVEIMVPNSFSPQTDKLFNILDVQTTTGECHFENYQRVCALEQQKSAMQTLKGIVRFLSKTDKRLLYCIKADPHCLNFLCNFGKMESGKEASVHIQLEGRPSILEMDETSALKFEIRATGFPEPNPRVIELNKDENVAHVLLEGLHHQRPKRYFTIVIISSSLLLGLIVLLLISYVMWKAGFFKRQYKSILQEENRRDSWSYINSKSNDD

Take `C[C@H]1O[C@@H](O[C@H]2[C@@H](O)C[C@H](O[C@H]3[C@@H](O)C[C@H](O[C@H]4CC[C@@]5(C)[C@H](CC[C@@H]6[C@@H]5C[C@@H](O)[C@]5(C)[C@@H](C7=CC(=O)OC7)CC[C@]65O)C4)O[C@@H]3C)O[C@@H]2C)C[C@H](O)[C@@H]1O`: the percent of DMSO control GFP in assay [1] is 100% (inactive). The figures for the GFP response vs DMSO in [2] and in assay [4] were 105% (inactive) and 93.7% (inactive), respectively. In [3], the percent response of DMSO control was 95.5% (inactive). Besides, in [5], the GFP response, % of DMSO was 93.7% (inactive). The double positive events in [6] amounted to 62.7%. Further, the vesicle binding response in assay [6] was 151% (inactive). Moreover, the inhibition was 11% (inactive) in [7], -11.4% (inactive) in [11] and -10% (inactive) in assay [15]. Moreover, in assay [8], the superoxide response (% of plate) was 90.7% (inactive). The aptamer binding inhibition in assay [9] was -2% (inactive). The response is 12.4% (inactive) in [10] and 1.64% (inactive) in [12]. Besides, in assay [13], the binding (% of control) is 103% (inactive). For the same molecule, the efflux inhibition (fraction of control) in [14] is -0.07 (inactive). Moreover, the differentiation response in assay [16] is 5.67% (inactive).
Consider `Cn1nnnc1SCC1=C(C(=O)O)N2C(=O)[C@@H](NC(=O)[C@H](O)c3ccccc3)[C@H]2SC1`, for which, in assay [1], the percent of DMSO control GFP was 97.7% (inactive). The GFP response vs DMSO in [2] is 115% (inactive); in assay [4] it was 90.2% (inactive). For the same molecule, in assay [3], the percent response of DMSO control was 106% (inactive). Also, the GFP response, % of DMSO in assay [5] was 103% (inactive). Besides, in assay [6], the double positive events was found to be 67.4%. Also, the vesicle binding response in assay [6] is 318% (inactive). The inhibition was 0.64% (inactive) in assay [7], 3.95% (inactive) in [11] and 16% (inactive) in [15]. Also, the superoxide response (% of plate) in [8] was 86.1% (inactive). Moreover, the aptamer binding inhibition in assay [9] was 13% (inactive). For the same molecule, the response was 3.85% (inactive) in [10] and 1.15% (inactive) in assay [12]. The binding (% of control) in [13] was 107% (inactive). The efflux inhibition (fraction of control) in assay [14] was 0.3 (inactive). Also, the differentiation response in assay [16] was 15.6% (inactive).
Turning to `CCC(C)n1ncn(-c2ccc(N3CCN(c4ccc(OCC5COC(Cn6cncn6)(c6ccc(Cl)cc6Cl)O5)cc4)CC3)cc2)c1=O` (stereo not drawn), in assay [1], the percent of DMSO control GFP is 115% (inactive). Also, the GFP response vs DMSO was 110% (inactive) in [2] and 133% (inactive) in assay [4]. For the same molecule, in assay [3], the percent response of DMSO control was 97.1% (inactive). Also, in [5], the GFP response, % of DMSO is 102% (inactive). In [6], this molecule registered a double positive events of 58.2%. For the same molecule, in [6], the vesicle binding response was 22.8% (inactive). Also, the figures for the inhibition in assay [7], in [11] and in assay [15] were 3.98% (inactive), -13.8% (inactive) and 7% (inactive), respectively. The superoxide response (% of plate) in [8] is 53.9% (active). In addition, the aptamer binding inhibition in [9] is 4% (inactive). Moreover, the response in assay [10] is 8.75% (inactive); in [12], 1.4% (inactive). Moreover, the binding (% of control) in [13] was 99.3% (inactive). In assay [14], the efflux inhibition (fraction of control) is 0.55 (active). Besides, the differentiation response in assay [16] is 6.49% (inactive).
In the case of `CC(CCc1ccccc1)NC(=O)/C=C/c1ccccc1` (stereo not drawn), the percent of DMSO control GFP in assay [1] is 92.6% (inactive). The GFP response vs DMSO in assay [2] was 132% (inactive); in assay [4], 92.4% (inactive). Also, in assay [3], the percent response of DMSO control was 107% (inactive). The GFP response, % of DMSO in assay [5] is 81.7% (inactive). This molecule had a double positive events in assay [6] of 61.8%. Besides, the vesicle binding response in assay [6] is 129% (inactive). Also, the figures for the inhibition in assay [7], in [11] and in assay [15] were 1.61% (inactive), -0.16% (inactive) and 12% (inactive), respectively. Besides, in assay [8], the superoxide response (% of plate) is 91.7% (inactive). Moreover, the aptamer binding inhibition in assay [9] was 5% (inactive). In addition, the response in [10] is -12.9% (inactive); in [12], 1.44% (inactive). The binding (% of control) in [13] is 103% (inactive). The efflux inhibition (fraction of control) in assay [14] was -0.13 (inactive). In addition, in assay [16], the differentiation response was 0% (inactive).

The inhibition is the change of the read-out against control, counted positive when it falls.
